An excerpt weighted towards active compounds, which were near 4% of everything screened.
CF NFkB block = inhibitors of PAF-induced NF-kB signaling, primary screen, cell-based, GFP fluorescence, uHTS. KKLEB NF-kB-GFP reporter, GFP fluorescence overnight. inhibition, % at 5 µM. actives 0.86% (n = 360,000). AID 588850, 2011;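 active = at least 50% inhibition at 5 µM, scaled per plate between neutral and stimulator controls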;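 also: PAF is a Pseudomonas aeruginosa culture filtrate used as stimulus; plate controls were PAF-stimulated DMSO wells for no effect and unstimulated DMSO wells for full effect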
TROY signal inh = inhibitors of TROY-driven NF-kB signaling, primary screen, Q293 LMP1-TROYcd cells, NF-kB luciferase, uHTS; inhibition, % at 10 µM; Q293 LMP1-TROYcd NF-kB luciferase reporter, 4 h; actives 0.98% (n = 360,000);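 active = compounds whose plate-normalised and pattern-corrected inhibition of the luciferase reporter signal at the single screening dose is 50% or more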
KKLEB tox = cytotoxicity in KKLEB CF airway cells, primary screen, cytotoxicity control for CF NF-kB inhibitor project, cell-based, uHTS, fluorescence assay plates | KKLEB CF airway cells viability, ATPlite luminescence, overnight; stronger effect = lower value; cells stimulated with P. aeruginosa culture filtrate | activity change (cytotoxicity), % at 5 µM | actives 0.36% (n = 360,000) | AID 602141, 2011;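 active = corrected activity change at or below -50% at 5 µM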
Peg3 promoter = Peg3 promoter-driven luciferase inhibitors, primary screen, cell-based, HeLa, luciferase luminescence; HeLa PEG-Prom luciferase reporter, overnight; inhibition, % at 20 µM; actives 1.7% (n = 360,000); AID 588405, 2011;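 active = inhibition of at least 50% at 20 µM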
HIF-2a block = HIF-2a reporter inhibitors, primary screen, luminescence, 786-0 RCC cells; inhibition, % at 18.8 µM; 786-0 RCC cells HIF-2a reporter, luciferase luminescence, overnight; actives 0.72% (n = 360,000);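 active = inhibition of the luminescence signal of 40% or more relative to plate controls, in a single-dose primary screen at 18.75 µM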
TWEAK Fn14 block = inhibitors of TWEAK-Fn14 signaling, primary screen, luciferase reporter cells, uHTS. TWEAK-stimulated Fn14 reporter cells, luciferase luminescence, 8 h. inhibition, % at 10 µM. actives 2% (n = 360,000). AID 1159606, 2016; in the data active = inhibition above about 50%
* = called active by the depositor; . = no result given.

SMILES | CF NFkB block | TROY signal inh | KKLEB tox | Peg3 promoter | HIF-2a block | TWEAK Fn14 block
Cc1ccc(-c2nc3ccccc3c(=O)o2)cc1 | 1.1 | -72.6 | 8.0 | -139.9 | -203.8 | 4.3
COC(=O)c1ccc(CSc2nnc(CS(=O)Cc3ccc(Br)cc3)n2-c2ccccc2)cc1 (configuration not stated) | 4.4 | 21.3 | -1.9 | 35.6 | 23.7 | 30.2
COc1ccc(C(=O)N2CCC(C)(C(=O)NS(=O)(=O)C3CC3)C2)cc1 (configuration not stated) | 25.1 | 3.0 | -2.9 | 4.0 | 5.4 | 2.1
COc1ccc2c(c1)c(C(C)=O)c(C)n2-c1ccccc1 | 35.7 | 20.4 | 4.7 | 3.5 | 11.9 | 26.4
Cc1c(/C=N/n2cnnc2)c2ccccc2n1CCOc1ccc(Cl)cc1 | -5.0 | 54.4* | -7.1 | 20.5 | 11.5 | 48.4
COc1ccc(/C=C/C(=O)Nc2sc3c(c2C(=O)NCc2cccnc2)CCCC3)cc1 | 6.1 | 5.6 | -14.2 | 3.2 | -26.6 | 52.6*
CCCCCOC(=O)C1=C(C)NC(=O)NC1c1ccc(OC)cc1 (configuration not stated) | 17.4 | 2.8 | -6.5 | 24.9 | 30.3 | 69.9*
COc1ccc(NC(=O)N(C)[C@H]2C[C@H]3c4[nH]c5ccc(-c6ccc7c(c6)OCO7)cc5c4CCN3C[C@H]2[C@H](C)O)cc1 | 10.3 | 13.3 | -2.4 | 54.6* | -10.6 | 7.3
COc1ccc(C(=O)Nn2c(SCC(=O)NCc3ccccc3)nc3ccccc3c2=O)cc1 | -0.2 | 77.7* | -2.8 | -14.2 | -1.7 | 85.1*
CC(=O)c1ccc(-n2c(C)ccc2-c2ccccc2)cc1 | 13.9 | 37.4 | 3.7 | -52.7 | -130.0 | 82.2*
Cc1nn(C)c(C)c1S(=O)(=O)N1CCC(C(=O)Nc2ccc3c(c2)OCCO3)CC1 | -8.4 | 66.0* | 10.5 | -54.4 | -7.9 | 78.9*
COc1ccc(-c2cc(CCCC(=O)NCCc3ccccc3)no2)cc1 | -9.4 | -32.0 | 7.5 | -150.3 | -141.7 | -12.0
CCCCNS(=O)(=O)c1ccc2nc(SCC(N)=O)[nH]c2c1 | 3.6 | 2.8 | 13.5 | 7.5 | 9.5 | -6.8
Cc1ccc(S(=O)(=O)Oc2ccccc2/C=N/NC(=O)c2nn(C)cc2[N+](=O)[O-])cc1 | 4.9 | 12.8 | -6.9 | -4.4 | -3.0 | -2.3
CON(C)C(=O)/C=C/CCCCNC(=O)OC(C)(C)C | 24.7 | -8.2 | -3.2 | -2.0 | 5.2 | 2.4
CCOc1ccc(NC(=O)CN(C)C(=O)/C=C/c2ccc(S(=O)(=O)N3CCCCCC3)cc2)cc1OCC | 10.7 | -9.7 | -14.3 | 21.5 | 5.8 | -11.8
CCN(CC(=O)Nc1c(F)cccc1F)C(=O)Cc1n[nH]c(=O)c2ccccc12 | -4.2 | 23.6 | -5.8 | 22.1 | 12.2 | -1.7
O=C(Nc1ccccc1N1CCCC1)C1CCN(S(=O)(=O)c2ccccc2)CC1 | -5.3 | 9.2 | 8.5 | 4.2 | -2.6 | -3.1
CCOc1ccccc1C(=O)NCC(=O)OCc1c(C)noc1C | -7.0 | 4.8 | 9.9 | 6.9 | 12.5 | -1.2
O=C(NCC(c1ccco1)N1CCCC1)c1ccccc1F (configuration not stated) | 6.2 | 56.8* | 4.5 | -17.8 | -31.8 | 53.3*
COc1cc(N(C)C)ccc1C=c1c2ccccc2n2c1cc(-c1ccccc1)[n+]2C | -64.5 | 57.5* | -26.2 | 99.6* | 89.5* | 87.9*
O=C(COc1ccccc1)Nc1cccc(-c2nc3cc4ccccc4cc3[nH]2)c1 | 9.3 | 6.5 | -36.1 | -17.9 | -300.2 | 77.0*
Cc1ccc(S(=O)(=O)CCC(=O)N(CCCN2CCOCC2)c2nc3ccccc3s2)cc1 | 49.1 | 6.5 | -9.9 | 44.9 | -138.0 | 13.3
CC(=O)Oc1ccccc1/C=C/c1nc2ccccc2c(=O)o1 | -4.2 | 0.6 | -0.2 | 23.8 | 32.9 | 62.0*
C#CCOCCOCCOCCNc1nc(N2CCN(C(=O)CCCCCCCCCCNC(=O)[C@H](CCCCN)n3cc(C[C@@H](C)CC)nn3)CC2)nc(N2CCN(C(=O)CCCCCCCCCCNC(=O)[C@H](CCCCN)n3cc(C[C@@H](C)CC)nn3)CC2)n1 | 8.6 | 65.1* | -28.0 | 104.8* | 23.6 | 51.2*
SMILES | CF NFkB block | TROY signal inh | KKLEB tox | Peg3 promoter | HIF-2a block | TWEAK Fn14 block
COC(=O)c1cc(=O)n(CCc2ccccc2F)c(=Nc2ccc(F)c(Cl)c2)s1 | 35.5 | -20.5 | -27.5 | 91.0* | 91.2* | 28.3
COc1ccc2c(c1)c([C@@H]1[C@H](C)[C@H]3CCCC[C@H]3CN1S(=O)(=O)c1ccc(C)cc1)cn2C | 26.2 | 13.3 | 7.9 | 10.6 | 5.2 | 84.4*
CCOC(=O)C1=C(O)c2ccccc2C(=O)/C1=C\c1ccc(C)cc1 | 7.1 | 33.0 | 5.2 | 75.2* | -63.5 | 34.1
COCCn1c(SCC(=O)Nc2ccc3c(c2)OCCO3)nc2c(c1=O)SC(C)C2 (configuration not stated) | 4.1 | -42.2 | -18.1 | -80.0 | -145.8 | -22.9
COc1cc(C(=O)/C=C/c2cccnc2)ccc1O | 0.9 | 6.7 | 7.3 | -63.5 | -27.5 | 32.9
COc1ccccc1NC(=O)Nc1ccc(Cc2ccncc2)cc1 | -11.4 | -16.9 | 16.2 | -197.5 | -268.1 | -9.4
CCN(CC)CCN(C(=O)c1ccccc1OC)c1nc2ccc(F)cc2s1 | -12.7 | 76.1* | -3.8 | -50.4 | -94.7 | -27.1
COc1cccc(C(C)=C2SC(=S)NC2=O)c1 | 13.7 | -26.7 | -6.8 | -36.9 | -30.9 | 2.1
CCOC(=O)/C=C/C(=O)Nc1ccc(S(=O)(=O)N(C)c2ccccc2)cc1 | 14.7 | 25.5 | -30.0 | 59.2* | 19.0 | 48.0
Oc1ccc(C[C@@H]2CNCCN2CCc2cc(C(F)(F)F)cc(C(F)(F)F)c2)cc1 | -1.3 | 1.1 | -7.9 | 102.6* | 2.3 | -3.3
COc1ccccc1CCNC(=O)c1cc(-c2ccccn2)nc2ccccc12 | -21.0 | 14.5 | 1.1 | 51.0* | -0.9 | 8.0
COc1ccc(-c2nn(-c3ccccc3)cc2/C=N/n2cnnc2)cc1OC | 6.5 | -37.7 | -9.8 | -11.2 | -4.4 | -4.2
Cc1cccc(NC(=S)NN2CCN(C)CC2)c1C | 4.6 | -2.2 | -8.0 | 7.6 | 8.0 | -5.7
NC(c1csc(Nc2ccc(C(F)(F)F)cn2)n1)C1CCCCC1 (configuration not stated) | 16.3 | 6.0 | -14.7 | 99.4* | 9.0 | -36.1
Cc1cccc(OCC(=O)Nc2ccc3c(c2)nc(CN2CCCCC2)n3C)c1 | -9.1 | 57.5* | 9.0 | -2.4 | -2.7 | 81.0*
CCCC(=O)Nc1sc2c(c1C(=O)Nc1ccccn1)CCCC2 | -20.4 | -11.7 | 4.9 | 3.6 | -10.5 | 20.9
Cc1ccc(-n2nc(C)c3c(C)c(CCC(=O)Nc4ccc(CN5CCCC5)cc4)c(C)nc32)cc1 | 26.8 | -31.2 | -14.4 | 68.0* | -0.6 | -51.3
CN(C)CCNC(=O)C(=O)c1c(-c2ccccc2)cc2ccccn12 | -8.0 | -1.1 | -22.0 | -6.0 | 3.7 | 17.3
O=C(NC12CC3CC(CC(C3)C1)C2)N1CCN(c2nc(-c3ccccc3)cs2)CC1 | 4.1 | . | -3.1 | 27.1 | 11.7 | 71.3*
CCOc1nc2ccccc2cc1/C=C/C(=O)O | -2.0 | -23.4 | -1.0 | 18.0 | 11.7 | -1.9

Assay outcomes from PubChem.
